Source: PubChem BioAssay (National Center for Advancing Translational Sciences (NCATS))
This is a sample that favours compounds with a hit; in the whole collection about 12% have one here.
BAZ2B block: qHTS Assay for Inhibitors of BAZ2B; hit rate 4.4% among 360,000; AlphaScreen BAZ2B-H3K14Ac peptide displacement; Bromodomain adjacent to zinc finger domain protein 2B (Homo sapiens), Q9UIF8; Potency, µM (titrated, usually from 114 µM), for the others: top-dose activity change, negative = inhibition, most hits filed as inhibitors; note: % is set by controls: 0 for no effect and ±100 for the full control effect; nearly all actives have a fitted effect of over 60% in size
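Complex of BAZ2B and biotin-H3K14Ac (50 nM apiece) forms over 30 min at RT, then faces library compounds up to 110 uM for another 30 min; AlphaScreen beads added, 20 min dark incubation, luminescence read.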
PLK1 PBD block: qHTS for Inhibitors of PLK1-PDB (polo-like kinase 1 - polo-box domain): Primary Screen. Serine/threonine-protein kinase PLK1 (Homo sapiens), P53350. Plk1 PBD binding of FITC phosphopeptide, fluorescence polarization. Potency, µM, without a hit: max response, negative = inhibition, hits mostly inhibitors. hit rate 2.8% among 360,000. AID 720504, 2013; note: series mostly up to about 57 µM; % is set by controls: 0 for no effect and ±100 for the full control effect; nearly all actives have a fitted effect of over 65% in size
HP1b chromo inh: HTS for Inhibitors of HP1-beta Chromodomain Interactions with Methylated Histone Tails | Chromobox protein homolog 1 (Homo sapiens), P83916 | AlphaScreen HP1-beta / biotin-H3K9me3 peptide binding | Potency, µM (highest dose often 114 µM), without a hit: top-dose activity change, negative = inhibition, actives largely listed as inhibitors | hit rate 0.56% among 390,000 | AID 540317, 2011; note: nearly all actives have a fitted effect of over 70% in size
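Compound inhibition of the preformed complex between 50 nM HP1-beta and 50 nM biotinylated H3K9me3 peptide was read by AlphaScreen. Buffer was PBS pH 7.4 with 0.01% Tween-20. Incubations ran 30 min at room temperature, with 10 ug/mL donor/acceptor beads.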
JMJD2A Tudor inh: qHTS Assay for Inhibitors of JMJD2A-Tudor Domain. AlphaScreen JMJD2A-Tudor / H3K4me3 peptide binding. Potency, µM (series often up to 114 µM), without a hit: at the highest dose activity change, negative = inhibition, hits mostly inhibitors. hit rate 4.4% among 390,000. AID 504339, 2011; note: % is set by controls: 0 for no effect and ±100 for the full control effect; nearly all actives have a fitted effect of over 50% in size
Target sequence (O75164 whole entry, looked up, the tested form may be a part): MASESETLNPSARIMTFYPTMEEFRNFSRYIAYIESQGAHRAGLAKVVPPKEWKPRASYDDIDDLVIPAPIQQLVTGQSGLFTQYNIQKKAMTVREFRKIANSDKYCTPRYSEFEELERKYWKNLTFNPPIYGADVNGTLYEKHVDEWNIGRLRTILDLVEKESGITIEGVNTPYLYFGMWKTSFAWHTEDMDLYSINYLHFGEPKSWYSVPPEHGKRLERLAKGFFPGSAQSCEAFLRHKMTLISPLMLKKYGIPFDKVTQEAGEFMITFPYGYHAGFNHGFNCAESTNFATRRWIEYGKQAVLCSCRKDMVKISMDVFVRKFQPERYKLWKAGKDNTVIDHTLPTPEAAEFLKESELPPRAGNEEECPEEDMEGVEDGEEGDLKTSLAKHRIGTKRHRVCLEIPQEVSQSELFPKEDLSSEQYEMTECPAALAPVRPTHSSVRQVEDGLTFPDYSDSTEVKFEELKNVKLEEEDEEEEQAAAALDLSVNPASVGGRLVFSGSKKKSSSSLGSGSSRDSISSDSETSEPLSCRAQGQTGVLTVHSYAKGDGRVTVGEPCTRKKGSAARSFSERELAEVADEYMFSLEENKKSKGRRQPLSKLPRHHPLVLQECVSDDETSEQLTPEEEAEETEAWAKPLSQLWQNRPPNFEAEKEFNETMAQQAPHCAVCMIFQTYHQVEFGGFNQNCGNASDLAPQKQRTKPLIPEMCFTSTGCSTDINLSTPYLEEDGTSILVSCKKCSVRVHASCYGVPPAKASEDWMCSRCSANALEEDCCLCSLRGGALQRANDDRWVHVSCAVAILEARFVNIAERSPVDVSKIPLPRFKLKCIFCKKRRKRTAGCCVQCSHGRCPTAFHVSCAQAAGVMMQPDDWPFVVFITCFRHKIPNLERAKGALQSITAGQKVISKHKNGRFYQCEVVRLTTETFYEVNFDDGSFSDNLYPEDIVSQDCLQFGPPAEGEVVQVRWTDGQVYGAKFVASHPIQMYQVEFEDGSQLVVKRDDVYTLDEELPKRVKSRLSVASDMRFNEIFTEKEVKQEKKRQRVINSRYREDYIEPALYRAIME
G9a block: qHTS Assay for Inhibitors of Histone Lysine Methyltransferase G9a; G9a H3K9 monomethylation, AlphaScreen, 2 h; hit rate 8.8% among 350,000; Potency, µM (series often up to 102 µM), for inactives: top-dose activity, negative = inhibition, actives largely listed as inhibitors; AID 504332, 2011; note: % is set by controls: 0 for no effect and ±100 for the full control effect; nearly all actives have a fitted effect of over 75% in size
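Step 1: enzyme (final 20 nM) with compound, 15 min RT. Step 2: substrate peptide 500 nM and SAM 20 uM, 2 h RT. Step 3: anti-H3K9me1 antibody and AlphaScreen beads, 10 min, then plate read.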
Sfp PPTase inh: qHTS Assay for Inhibitors of Bacillus subtilis Sfp phosphopantetheinyl transferase (PPTase). 4'-phosphopantetheinyl transferase ffp (Bacillus subtilis), Q9F4F7. Biochemical Sfp PPTase activity, qHTS. Potency, µM, for the others: largest response in the series, negative = inhibition, most hits filed as inhibitors. hit rate 3.5% among 310,000;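 note: the enzyme is Sfp with the accession as filed and its product quenches rhodamine fluorescence; 0% = enzyme reaction without inhibitor and -100% = no enzyme wells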
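Step 1, compound plus 15 nM Sfp-PPTase, 15 min, room temperature. Step 2, add rhodamine-CoA (5 uM) and BHQ-2-YbbR (12.5 uM). Step 3, read 525/598 nm fluorescence at 0 and 30 min.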
Active calls of the source: *; [ ] = remark or other dose. Calls come from the whole dose curve; as a rule, active = well fitted curve in the direction sought with a large enough effect; inconclusive = small, poorly fitted or top-dose-only effect, or another doubt; inactive = no such curve, though single readings can be large; an effect the other way counts as inactive or inconclusive. Potency is the fitted concentration of half-maximal effect.

COc1cc2c(cc1OC)CN(Cc1cccs1)CC2 was read as BAZ2B block -39%, PLK1 PBD block -8%, HP1b chromo inh inconclusive, JMJD2A Tudor inh 3.2µM*, G9a block inconclusive and Sfp PPTase inh -23%.
`COc1ccc(CCN(C)C(=O)C2CCCN(C3CCN(Cc4ccccc4)CC3)C2)cc1OC` (centres undefined) gave BAZ2B block 35µM*, PLK1 PBD block -1%, HP1b chromo inh 22µM*, JMJD2A Tudor inh 7.9µM*, G9a block 32µM* and Sfp PPTase inh -24%.
Screening COc1ccc(CN2CCN(Cc3ccccc3F)CC2)cc1OC returned BAZ2B block 35µM*, PLK1 PBD block 0%, HP1b chromo inh inconclusive, JMJD2A Tudor inh 5.6µM*, G9a block 8.9µM* and Sfp PPTase inh inconclusive.
Screening CCCCn1c(N)c(N(CCC(C)C)C(=O)C2=NN(c3cc(C)ccc3C)C(=O)CC2)c(=O)[nH]c1=O returned BAZ2B block 12%, PLK1 PBD block -11%, HP1b chromo inh 55%, JMJD2A Tudor inh -1% and G9a block 40µM*.
Screening C[n+]1ccccc1/C=C1\Sc2ccccc2N1CCO returned BAZ2B block inconclusive, PLK1 PBD block 10%, HP1b chromo inh 33%, JMJD2A Tudor inh inconclusive, G9a block 50µM* and Sfp PPTase inh 7%.
Screening O=C(Nc1ccccc1)C(Cc1cccs1)c1nn[nH]n1 (centres undefined) returned BAZ2B block -25%, PLK1 PBD block -10%, HP1b chromo inh 40%, JMJD2A Tudor inh -15%, G9a block -35%[59 µM] and Sfp PPTase inh -8%.
Screening COc1ccc(CCNC(=O)CNCC2CCCCC2)cc1OC returned BAZ2B block 56µM*, PLK1 PBD block -3%, HP1b chromo inh inconclusive, JMJD2A Tudor inh 25µM*, G9a block -4% and Sfp PPTase inh -24%.
Screening S=C(NCc1ccco1)N1CCN(Cc2ccco2)CC1 returned BAZ2B block inconclusive, PLK1 PBD block -4%, HP1b chromo inh inconclusive, JMJD2A Tudor inh 4.5µM*, G9a block 7.1µM* and Sfp PPTase inh -30%.
For O=C(NC(=S)N1CCN(c2ccc(O)cc2)CC1)c1ccco1 the results were PLK1 PBD block -3%, HP1b chromo inh 11% and JMJD2A Tudor inh -5%.
OCCCn1c(CCNc2nc(-c3ccc(F)cc3)cs2)nc2cc(C(F)(F)F)ccc21 was read as PLK1 PBD block -24%, HP1b chromo inh 27% and JMJD2A Tudor inh -35%.
For Cc1nc2ccc(NC(=O)C3(C)CCCN(C(C)C)C3)cc2o1 (centres undefined) the results were PLK1 PBD block -13%.
Screening CCOC(=O)Oc1ccc2c(c1)C(C)=CC(C)(C)N2C(=O)OCC returned BAZ2B block 52%, PLK1 PBD block -6%, HP1b chromo inh 76%, JMJD2A Tudor inh 72%, G9a block 50%[59 µM] and Sfp PPTase inh -9%.
Screening O=C(CCn1c(=O)c2cccn2c2cccnc21)N1CCN(c2ccc(F)cc2)CC1 returned BAZ2B block inconclusive, HP1b chromo inh 24%, JMJD2A Tudor inh -11% and G9a block -22%[59 µM].
Screening Cc1ccc(NCc2ccccc2F)cc1 returned BAZ2B block -35%, PLK1 PBD block 4%, HP1b chromo inh 21%, JMJD2A Tudor inh 0%, G9a block inconclusive and Sfp PPTase inh -2%.
For O=C(O)CSc1nnc(Cn2nnc3ccccc32)n1CCc1ccccc1 the results were BAZ2B block -5%, PLK1 PBD block -15%, HP1b chromo inh 40%, JMJD2A Tudor inh -17%[57.1 µM], G9a block -19% and Sfp PPTase inh 6%.
`O=S(=O)(NC(=S)NC1CCCCC1)c1cccs1` gave BAZ2B block -25%, PLK1 PBD block inconclusive, HP1b chromo inh 0%, JMJD2A Tudor inh -13%, G9a block 20µM* and Sfp PPTase inh inconclusive.
`CCCCn1c(N)c(N(CC(C)C)C(=O)c2cc(-c3ccncc3)nc3ccccc23)c(=O)[nH]c1=O` gave BAZ2B block 2%, PLK1 PBD block -2%, HP1b chromo inh 13%, JMJD2A Tudor inh -17% and G9a block 56µM*.
`COc1ccc(N2CCN(C(CNC(=O)CC(C)C)c3ccc4c(c3)OCO4)CC2)cc1` (centres undefined) gave BAZ2B block -24%, HP1b chromo inh 3%[57 µM], JMJD2A Tudor inh inconclusive and G9a block 11µM*.
CN1/C(=C\C=C2/C(=O)Oc3ccccc3C2=O)C(C)(C)c2ccccc21 was read as BAZ2B block inconclusive, PLK1 PBD block -106%, HP1b chromo inh -1%, JMJD2A Tudor inh 3%, G9a block inconclusive and Sfp PPTase inh 18%.
C/C(=N\N=C(/N)SC1CC(=O)N(c2ccccc2)C1=O)c1cccs1 (centres undefined) was read as BAZ2B block -5%, PLK1 PBD block -2%, HP1b chromo inh -3%, JMJD2A Tudor inh inconclusive, G9a block -31%[59 µM] and Sfp PPTase inh 11%.
Screening CCC(=O)N1c2ccc(S(=O)(=O)CCC(=O)Nc3ccc(Br)c(C)c3)cc2CC1C (centres undefined) returned HP1b chromo inh -12%, JMJD2A Tudor inh 22µM* and G9a block 14µM*.
